SSB-PriA inh: K. pneumoniae PriA-SSBct interaction inhibition; AlphaScreen SSBct-PriA binding, biotinylated peptide; inhibition, % at 33 µM; 430,000 compounds, 0.6% hits; in the data active means inhibition mostly above about 37%, no sharp cut-off; inactive means mostly below about 20%
BoNT-F LC inh: BoNT F light chain protease inhibition; inhibition, % at 10 µM; 360,000 compounds, 0.22% hits; Multiplex microsphere protease cleavage assay, flow cytometry; in the data active means inhibition above about 35%, passing the limit was not always enough; inconclusive means no clear call, values can overlap the other calls
Anthrax LF prot: anthrax lethal factor protease inhibition; 360,000 compounds, 0.12% hits; inhibition, % at 10 µM; multiplex microsphere protease cleavage assay, LF; P15917
BoNT A protease: BoNT A light chain protease inhibition; inhibition, % at 10 µM; AID 588499; multiplex microsphere protease substrate cleavage, flow cytometry; 360,000 compounds, 0.17% hits
Bead autofluor: flagged as autofluorescent in microsphere protease counterscreen; fluorescence intensity (concentration not given with the values); 360,000 compounds, 3.1% hits; compound autofluorescence counterscreen, microsphere flow cytometry; stronger effect = higher value; in the data active means fluorescence intensity above about 16000; inconclusive means no clear call, values can overlap the other calls
Each line names hits and unclear results; the compound was inactive in the other large screens; ! = a repeat was not active. In the library only some 3.1% were active in any assay of this set; here they are far more common. Unless noted, no stated cut-off is given here; in the data, active means inhibition above about 30%; inconclusive means no clear call, values can overlap the other calls; inactive means below that.

Cc1cccc(OCCOC(=O)C2CCN(S(=O)(=O)c3ccc(C)c(C)c3)CC2)c1	SSB-PriA inh 47
CCN(CC)c1ccc2cc(-c3nc4ccccc4[nH]3)c(=O)oc2c1	BoNT-F LC inh 59, BoNT A protease 33
CN1CC2(C(=O)c3ccccc3)CN(C)CC(C(=O)c3ccccc3)(C1)C2	BoNT A protease inconclusive, Bead autofluor 20389
O=S(=O)(NCC1CCCO1)c1ccc(S(=O)(=O)N(Cc2ccc(F)cc2)C2CCCCC2)cc1 (stereo not given)	Bead autofluor 21632
COc1ccccc1OCc1nnc(SCC(=O)N2CCCC2)o1	none
Cc1ccc(C23CC4CC(CC(C(=O)N/N=C\c5ccco5)(C4)C2)C3)cc1	none (no result: BoNT-F LC inh, Anthrax LF prot, BoNT A protease, Bead autofluor)
Cc1nc(-c2ccccc2)sc1C(=O)O	none
COc1ccc(Nc2nc(NN)nc(Nc3ccc(OC)cc3)n2)cc1	SSB-PriA inh 100.3
CCOC(=O)N1CCN(C(=O)COc2ccc(S(=O)(=O)NCc3ccccc3)cc2)CC1	Bead autofluor 17159
CCOc1cc(C)nc(Oc2ccc(=O)[nH]n2)n1	BoNT A protease inconclusive, Bead autofluor 23697
COc1cc(/C=N/N2CCN(Cc3ccc(Cl)cc3)CC2)ccc1OC(C)=O	BoNT-F LC inh inconclusive (no result: SSB-PriA inh)
CSc1ccccc1C(=O)NCC1CCCO1 (stereo not given)	Bead autofluor 18506
Cc1c(OCc2nn[nH]n2)ccc2c(-c3ccccc3)cc(=O)oc12	none
O=c1ccc(-c2cccs2)nn1CCCNS(=O)(=O)c1ccc(F)cc1	none (no result: BoNT-F LC inh, Anthrax LF prot, BoNT A protease, Bead autofluor)
COc1nc(C#N)c(N2CCOCC2)o1	Bead autofluor 23391
Cc1ccc(-c2nnc3ccc(SCC(=O)Nc4cc(C)on4)nn23)cc1	Bead autofluor 20468
C=c1c(=C2NN=C(c3cccnc3)O2)oc2ccccc12	none (no result: BoNT-F LC inh, Anthrax LF prot, BoNT A protease, Bead autofluor)
CC(=O)c1ccc(NS(=O)(=O)c2ccc(N)cc2)cc1	none
COc1cc(OC)cc(C(=O)NC2CCN(Cc3nnnn3Cc3cccs3)CC2)c1	Bead autofluor 25214
CC(=O)Nc1ccc(S(=O)(=O)Nc2ccc3c(c2)N(CCC(C)C)C(=O)C(C)(C)CO3)c(C)c1	none (no result: BoNT-F LC inh, Anthrax LF prot, BoNT A protease, Bead autofluor)
CCc1nnc2ccc(N3CCN(S(=O)(=O)CCc4ccccc4)CC3)nn12	none (no result: BoNT-F LC inh, Anthrax LF prot, BoNT A protease, Bead autofluor)
CCOC(=O)C1C(c2ccc(C)o2)NC(=O)NC1(O)C(F)(F)F (stereo not given)	SSB-PriA inh 43!
COc1ccc(S(=O)(=O)N2CCC(C(=O)Nc3c4c(nn3C)CCC4)CC2)cc1	none (no result: BoNT-F LC inh, Anthrax LF prot, BoNT A protease, Bead autofluor)
Cc1nnc(SCC(=O)Nc2cc(C(C)(C)C)cc(C(C)(C)C)c2)s1	none (no result: BoNT-F LC inh, Anthrax LF prot, BoNT A protease, Bead autofluor)
CCN1CCc2ccccc2C1	none
O=C(NCC[C@H](O)C1CC1)Nc1ccccc1Cl	none (no result: BoNT-F LC inh, Anthrax LF prot, BoNT A protease, Bead autofluor)
CC(C)C(c1nnnn1C1CCCCC1)N1CCCc2ccccc21 (stereo not given)	none
COc1cc(OC)cc(N2C(=O)C3N=NN(Cc4nc(-c5ccc(OC(C)C)cc5)no4)C3C2=O)c1 (stereo not given)	none (no result: BoNT-F LC inh, Anthrax LF prot, BoNT A protease, Bead autofluor)
CN(C)S(=O)(=O)c1ccc(C(=O)Nc2c3c(nn2CC(=O)NC[C@H]2CCCO2)CSC3)cc1	none (no result: BoNT-F LC inh, Anthrax LF prot, BoNT A protease, Bead autofluor)
Cc1nn(C)c(Cl)c1NC(=O)OCc1ccc(F)cc1	none
Cc1cccc(NC(=O)CSc2nnc(Cn3nnc(-c4ccccc4)n3)n2-c2ccccc2)c1	Bead autofluor 23099
O=c1c2scc(-c3ccc(Cl)cc3)c2ncn1Cc1ccccc1F	none (no result: BoNT-F LC inh, Anthrax LF prot, BoNT A protease, Bead autofluor)
Cc1ccc(S(=O)(=O)N2C(=O)CCC2C(=O)Nc2ccc3c(c2)OCCO3)cc1 (stereo not given)	SSB-PriA inh 96
FC(F)(F)c1cccc(CN2CCCCCC2)c1	Bead autofluor 24319
C=CCNC(=S)NNC(=O)c1cccc2ccccc12	Bead autofluor 21284
O=C(CSc1n[nH]c(=O)c2cc(-c3ccco3)nn12)NCc1ccccc1Cl	none (no result: BoNT-F LC inh, Anthrax LF prot, BoNT A protease, Bead autofluor)
C=CCn1c(=N)c(C(=O)NCCCOC)cc2c(=O)n3cccc(C)c3nc21	none
Cc1cc(Cl)c(S(=O)(=O)NC(C(=O)O)C(C)C)cc1OCC(=O)NC1CCCCC1 (stereo not given)	BoNT A protease inconclusive, Bead autofluor 20262
CS(=O)(=O)N1CCC(C(=O)Nc2cccc(Cl)c2Cl)CC1	none (no result: BoNT-F LC inh, Anthrax LF prot, BoNT A protease, Bead autofluor)
Cc1ccc2oc3c(c(=O)c2c1)C(c1cccc(Br)c1)N(Cc1ccco1)C3=O (stereo not given)	Bead autofluor 18391
COc1ccc(CCNC(=O)NCCn2ccc(-c3cccs3)n2)cc1	none (no result: BoNT-F LC inh, Anthrax LF prot, BoNT A protease, Bead autofluor)
Cc1cccc(N(C(=O)c2cnc3n(c2=O)CCS3)C2CCCCC2)c1	Bead autofluor 22301
Cn1cc(CN2CCc3ccccc3C2)c2ccccc21	Bead autofluor 21029
C=CCONC(=O)c1cc(OCC(F)(F)F)ccc1OCC(F)(F)F	Bead autofluor 24141
COc1ccc(Nc2c3ccccc3nc3ccccc23)cc1	none
CCCCn1ccnc1C(=O)c1cc(S(=O)(=O)N2CCOCC2)ccc1C	none
CCOC(=O)c1c(C)c(C(=O)NCCCN2CCCC2=O)c(C)n1CC	Bead autofluor 22714
COC(=O)Cc1c(C)nc2nc(NCc3cccc([N+](=O)[O-])c3)[nH]n2c1=O	Bead autofluor 19811
COC(=O)CCCSc1nccn1-c1ccccc1	none
O=C(NC1CCCCCC1)C1c2ccccc2C(=O)N1CCCN1CCOCC1 (stereo not given)	BoNT A protease inconclusive, Bead autofluor 20267
CC(=O)c1cccc(NC(=O)c2cccn(Cc3ccc(Cl)cc3Cl)c2=O)c1	none (no result: BoNT-F LC inh, Anthrax LF prot, BoNT A protease, Bead autofluor)
CCc1nc2ccc(C)cc2c(C(=O)NC2CCCCC2C)c1C (stereo not given)	BoNT A protease inconclusive, Bead autofluor 18786
CN(C)CCCN(C(=O)c1ccno1)c1nc2c(F)cc(F)cc2s1	none (no result: BoNT-F LC inh, Anthrax LF prot, BoNT A protease, Bead autofluor)
CCOC(=O)CC(=O)CSc1nc2ccccc2c(=O)n1-c1ccc(C(=O)N2CCOCC2)cc1	none
O=C(CSC1=Nc2cccnc2Nc2ccccc21)Nc1ccc(F)cc1F	SSB-PriA inh 41 (no result: BoNT-F LC inh, Anthrax LF prot, BoNT A protease, Bead autofluor)
CCOC(=O)c1sc2cccc(F)c2c1N	BoNT A protease inconclusive, Bead autofluor 22763
Cc1cc(N)nc(Nc2ccc(C(N)=O)cc2)n1	none (no result: BoNT-F LC inh, Anthrax LF prot, BoNT A protease, Bead autofluor)
CCOC(=O)c1sc2cccc(Cl)c2c1N	none
CCOC(=O)c1c(C)c(C(=O)NCc2ccco2)c(C)n1CC	none
O=C(NC1CCCC1)C1(c2ccccc2)CCN(S(=O)(=O)c2ccccc2)CC1	BoNT A protease inconclusive, Bead autofluor 24081
Cc1c(Cl)ccc2sc(N(Cc3ccccn3)C(=O)c3ccc4ncsc4c3)nc12	none (no result: BoNT-F LC inh, Anthrax LF prot, BoNT A protease, Bead autofluor)
COc1ccc(S(=O)(=O)Nc2ccccc2C(=O)N2CCOCC2)cc1F	none
O=C(O)c1cccnc1SC1CC(=O)N(CCc2ccccc2)C1=O (stereo not given)	Bead autofluor 24601
CCN1CCCc2cc(CCNC(=O)c3ccc(OC(C)C)cc3)ccc21	SSB-PriA inh 61.0 (no result: BoNT-F LC inh, Anthrax LF prot, BoNT A protease, Bead autofluor)
Cc1ccc(NC(=O)C2c3ccccc3Oc3ccccc32)nc1	none
Cc1ccc2c(c1)c(-c1ccccc1)c(-c1ccccc1)n2CC(O)CNC1CCCC1 (stereo not given)	SSB-PriA inh 61 (no result: BoNT-F LC inh, Anthrax LF prot, BoNT A protease, Bead autofluor)
CC(=O)Nc1ccc(N2C(C(C)=O)=NN(c3ccccc3)C2c2cccs2)cc1 (stereo not given)	Bead autofluor 19872
CSc1ccccc1C(=O)NC1CCCCC1	Bead autofluor 22309

Compound activity: PubChem, several laboratories
